Source: PubChem (National Center for Advancing Translational Sciences (NCATS))
Compounds with a hit are over-represented: about 2.5% of the library has one in this group of screens.
PK Bst: pyruvate kinase (B. stearothermophilus) modulation; purified pyruvate kinase, luminescence ATP production; ribose 5-phosphate activator present at AC10; Potency, µM; 51,000 compounds, 1.2% hits; AID 361; in the data active = potency below about 11 µM; inconclusive = mostly about 12 µM to 25 µM;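 the screen sought inhibitors and activators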;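 also: scaled between full activation by ribose 5 phosphate and full inhibition by luteolin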
FLuc inh: firefly luciferase inhibition; P08659; purified firefly luciferase, luminescence, 8 min; 72,000 compounds, 2.2% hits; Potency, µM (top dose mostly 57.1 µM), without a hit: at the top dose activity change, negative = inhibition, hits mostly inhibitors; active = well fitted inhibition curve with a large enough effect; inconclusive = small, poorly fitted or top-dose-only effect; also: nearly all actives have a fitted effect of over 40% in size
Target sequence (P08659 whole entry, looked up): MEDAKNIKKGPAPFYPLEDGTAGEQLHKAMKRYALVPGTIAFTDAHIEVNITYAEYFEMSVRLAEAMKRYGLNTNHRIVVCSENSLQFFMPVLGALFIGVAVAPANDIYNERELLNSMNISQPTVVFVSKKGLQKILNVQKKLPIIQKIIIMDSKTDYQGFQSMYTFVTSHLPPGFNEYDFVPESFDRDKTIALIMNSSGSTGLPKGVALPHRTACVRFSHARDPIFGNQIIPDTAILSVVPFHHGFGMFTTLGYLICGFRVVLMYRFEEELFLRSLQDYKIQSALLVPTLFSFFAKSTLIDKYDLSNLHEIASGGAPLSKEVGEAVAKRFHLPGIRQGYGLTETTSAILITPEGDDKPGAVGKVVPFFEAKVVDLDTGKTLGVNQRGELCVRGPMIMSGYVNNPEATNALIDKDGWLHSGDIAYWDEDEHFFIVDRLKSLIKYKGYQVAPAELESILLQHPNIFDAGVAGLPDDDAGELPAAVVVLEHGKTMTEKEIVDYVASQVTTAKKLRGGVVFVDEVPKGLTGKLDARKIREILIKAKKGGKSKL
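Compounds were tested as concentration series (qHTS) against purified P. pyralis luciferase with luciferin and 10 uM ATP in 50 mM imidazole pH 7.2, 50 mM KCl, 7 mM MgCl2, 0.01% Tween 20, 0.05% BSA. Luminescence was read after 8 min at ambient temperature.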
An asterisk follows results filed as active; i = inactive; ? = inconclusive; · = no result given; [ ] = another dose, or the depositor's remark. Unless noted, % is scaled to controls: 0 for no effect and ±100 for the full control effect; potency is read from the fitted curve at half-maximal effect.

SMILES	PK Bst	FLuc inh
Cc1cc(-c2cccs2)c2c(n1)sc1c(=O)[nH]c(=O)[nH]c12	>57	1.6%
COc1cc(NC(=O)c2cc3sccc3n2C)cc(OC)c1	4.03*	12.6µM*
Cc1cccc(NC(=O)c2ccc(S(=O)(=O)N(C)C)cc2)n1	>57	-1.9%
COC(=O)c1cccc(NC(=O)NC2CCCN2S(=O)(=O)c2ccc(Cl)cc2)c1 (centres undefined)	9.55*	2.1%
O=C(C1CCCN1S(=O)(=O)c1cccc2cccnc12)N1CCc2ccccc21 (centres undefined)	·	1.1%
CC(C)=CCC/C(C)=C/CO/N=C1/C[C@@H](O)[C@@H](O)[C@@H]2[C@@H]3C(=O)N(C[C@@H]4CCCO4)C(=O)[C@H]3CC[C@@H]12	·	1.7%[11.4 µM]
O=C(c1cc(-c2cccc(O)c2)on1)N1CCOCC1	·	12.6µM*
O=C(O)CCSc1nc2ccccc2c(=O)[nH]1	>57	3.2%
CC1CCCC(C(=O)O)N1C(=O)CCSC(=O)c1ccccc1 (centres undefined)	>57	-1.4%
Cc1ccc(-c2nc3cc(NC(=O)C(C)C)ccc3o2)cc1	·	5.01µM*
O=C(Cn1cccc1C(=O)c1ccccc1)NCc1cccnc1	>57	3.0%
CCCC(=O)Nc1ccc(NC(=O)c2ccccc2OC)cn1	>57	-2.4%
Cc1ccc(C2NC(=O)NC3=C2CCc2ccccc23)cc1 (centres undefined)	?	12.6µM*
CCOc1ccc(/C(=N\O)C(C)NO)cc1 (centres undefined)	·	2.2%
CC(C)CNS(=O)(=O)c1ccc(CCC(=O)N2CCN(Cc3ccc4c(c3)OCO4)CC2)cc1	2.83*	2.0%
COc1ccc(N2C(=O)c3ccc(NC(C)=O)cc3C2=O)cc1	>57	0.0%
CCn1cc(CNC(=O)CCc2ccc(OC)cc2)cn1	>57	0.6%
COc1ccc(N2CC(O)=C(c3nc4ccccc4s3)C2=N)c(OC)c1	>11.4	-3.5%
Cc1cccc(OCC(=O)NCCN2CCOCC2)c1	>57	1.3%
Cc1cc(C)c2c(n1)nn1c(NCCCn3ccnc3)cc(C)nc21	>57	1.2%
O=C(CCCN1C(=O)c2ccccc2C1=O)Nc1sc2c(c1C(=O)NCc1ccco1)CCC2	>57	-0.5%
CC(C)CNS(=O)(=O)c1ccc(CCC(=O)N2CCN(Cc3ccccc3)CC2)cc1	>57	-0.2%
Cc1ccc(C(=O)Nc2cccc(C(=O)O)c2)cc1S(=O)(=O)N1CCCCC1	·	12.6µM*
O=C(CN1CCN(C(=O)N2CCOCC2)CC1)Nc1ccc(Br)cc1	>57	2.1%
O=c1c(-c2nc3ccccc3o2)c2oc3ccccc3n2c2ccccc12	5.41*	-3.7%
SMILES	PK Bst	FLuc inh
c1ccc(-c2ccc(OCCOCCn3cncn3)cc2)cc1	·	12.6µM*
N#C/C=C1/NC(=O)c2ccccc2S1	i	0.6%
O=c1[nH]c(CSc2nnc(-c3ccco3)n2-c2ccccc2)nc2sc3c(c12)CCC3	>57	2.0%
CCCCOc1ccc(C(=O)O)cc1	>57	2.3%
COc1ccc(-c2noc(C)c2-c2ccc3ccccc3n2)c(O)c1	i	-37.2%
c1ccc2c(c1)NC1(CCCC1)n1c-2nc2ccccc21	i	25.1µM*
O=C(COC(=O)c1ccc[nH]c1=O)c1ccc(Cl)s1	>57	-17.4%
C/C(=C\C(=O)Nc1nccs1)c1ccccc1	i	25.1µM*
COc1cccc(CC(NC(C)=O)C(=O)NC2CCN(c3nc(C)cc(C)c3C#N)CC2)c1OC (centres undefined)	>57	2.5%
COc1ccc(C(=O)/C=C/Nc2cc(C)on2)cc1	·	3.16µM*
O=C(Nc1ccccc1)C1=C(O)CC(c2ccoc2)CC1=Nc1ccccc1 (centres undefined)	·	-10.3%
COc1ccc(N=CC2=C(O)CCCC2=O)cc1	·	-14.1%
COc1ccc(N2C(=O)C3CCCN3C2c2cccc(Br)c2)cc1 (centres undefined)	·	0.3%
CCCC1(C(=O)OCC)NC(c2ccc(N(C)C)cc2)C2C(=O)N(c3ccc(F)cc3)C(=O)C21 (centres undefined)	>57	2.1%
CCOc1ccc(C(=O)NC2CCN(S(C)(=O)=O)CC2)cc1	>57	-2.3%
COc1ccc(C(=O)Nc2oc(-c3ccccc3)c(-c3ccccc3)c2C#N)cc1OC	>57	2.5%
CN(C)C(=O)c1ccc(-c2nc(Nc3ccncc3)c3ccccc3n2)cc1	·	-9.7%[2.29 µM]
Cn1c(=O)c2c(nc(NCc3ccco3)n2Cc2ccc(Cl)cc2Cl)n(C)c1=O	>25.6	0.7%[25.5 µM]
COc1ccc(-c2nnc(SCC(=O)/C(C#N)=C(\C)N)o2)cc1	·	5.01µM*
Cc1cccc(OCCOCCN2CCOCC2)c1C	·	1.3%
Cc1noc(C)c1C(=O)OCC(=O)c1c[nH]c2ccccc12	·	15.8µM*
Cc1cccc2[nH]c(-c3ccc(NC(=O)c4ccco4)cc3)nc12	?	15.8µM*
O=C(N=c1nc2ccccn2s1)c1ccccc1	1.14*	0.794µM*
COc1ccc(OC)c(N=c2oc3cc(O)ccc3cc2C(N)=O)c1	>57	12.6µM*
O=C(OCc1csc(-c2ccccc2)n1)c1cccs1	?	12.6µM*
SMILES	PK Bst	FLuc inh
CC/C(=N\O)c1ccc(OC)c(OC)c1	>25.6	1.7%[25.5 µM]
O=C(O)c1ccc(SSc2ccc(C(=O)O)cn2)nc1	·	-6.9%[11.4 µM]
CCOc1ccc(OCC(=O)N2CCOCC2)cc1	>57	-0.8%
C1=C(c2cccc3ccccc23)N2CCN=C2S1	>57	0.6%
NC(=O)c1ccsc1NC(=O)COc1ccccc1	i	20µM*
CC(C)C(=O)Nc1cccc(-c2nc3ccccc3o2)c1	>57	-1.2%
CCOC(=O)c1c(C)n(C)c2ccc(O)c(CN(C)C)c12	>57	-2.4%
COc1ccc(OC(=O)c2cc3ccccc3o2)cc1	?	7.94µM*
COC(=O)C1=C(C)Nc2nnnn2C1c1ccc(Cl)cc1Cl (centres undefined)	?	-0.8%
COc1cccc(-c2cn3nc(C)c(C)nc3n2)c1	i	12.6µM*
O=C1c2ccccc2C(=O)C1c1ccc2ccccc2n1	1.14*	0.794µM*
Cn1c(C(=O)NCc2ccc3c(c2)OCO3)cc2sccc21	>57	-1.3%
Cn1c(COc2ccccc2)nnc1SCc1cc(=O)[nH]c2ccccc12	>57	-1.8%
O=c1oc2ccccc2n1CCn1c2ccccc2c2nc3ccccc3nc21	>57	-0.4%
COc1ccc(OC)c(Nc2nc(N)nc(-c3cc4ccccc4o3)n2)c1	>57	-2.9%
COCCOC(=O)/C=C1/NC(=O)CS1	>57	1.2%
CCCN1Cc2cccc(C(=O)Nc3ccc4c(c3)OCCO4)c2C1=O	·	12.6µM*
CCOC(=O)Cc1csc(NC(=O)c2ccc(Br)s2)n1	·	-5.1%
O=C(Nc1ccc2c(c1)OCO2)c1ccncc1	·	-4.8%
c1ccc2oc(NC3=NCN(CC4CCCO4)CN3)nc2c1 (centres undefined)	>57	-9.7%
O=C(NC1CCC(NC(=O)C(F)(F)C(F)F)CC1)C(F)(F)C(F)F (centres undefined)	·	0.5%
Cc1ccc(-n2ncc3c(N4CCN(c5ccccc5)CC4)ncnc32)c(C)c1	>25.6	-0.9%[25.5 µM]
Oc1[nH]c2ccccc2c1/C=N/c1nccs1	?	25.1µM*
CN(C)c1ccc(C(=O)Nc2nc3c(s2)CCCC3)cc1	·	5.01µM*
COc1ccc(NC(=O)c2sc(SC)nc2N)cc1	·	-29.7%
c1ccc2c(-c3nc(-c4ccncc4)no3)cccc2c1	>11.4	-17.6%
CCSc1nnc2c(Cl)cc(Cl)cn12	>57	3.1%
